Unmarked numbers belong to inactive results. Records with an inconclusive call do not appear. Active and inactive are the calls of the source. Unless noted, calls come from the whole dose curve; as a rule, active = well fitted curve in the direction sought with a large enough effect in the repeat runs; inconclusive = weak or mixed curves; inactive = no such curve, though single readings can be large; an effect the other way counts as inactive or inconclusive.

Test [1] is described as follows: qHTS assay to identify small molecule agonists of the estrogen receptor alpha (ER-alpha) signaling pathway in the presence of an antagonist - cell viability counter screen (AID 1259386).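 Note: cells exposed to compounds for 22 h at 37 °C before the viability read; nearly all actives have a fitted effect of over 30% in size.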 Note: potency is the fitted concentration of half-maximal effect. The procedure, abridged:
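Cells are starved of estrogens for 5 days in charcoal-stripped serum, seeded for 24hr and co-treated with ICI-182,780 (10.0nM final) and test compounds. After 22hr at 37C, viability is read as CellTiter-Fluor fluorescence.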
(Quantitative high-throughput screening tests each substance at several concentrations.)

For test [2], the target named is Progesterone receptor (Homo sapiens) (UniProt P06401). The test can be described thus: qHTS assay to identify small molecule agonists of the progesterone receptor (PR) signaling pathway (AID 1346784; calls by dose curve; note: nearly all actives have a fitted effect of over 30% in size). The procedure, abridged: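 Cells (PR-UAS-bla HEK 293T, GripTite) were plated in assay medium containing 2% charcoal-stripped FBS and incubated 6 hr. Test compounds in DMSO were added for 16 hr at 37C. FRET substrate was then loaded for 2 hr at room temperature before fluorescence reading.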

Test [3] has the same target. The test can be described thus: qHTS assay to identify small molecule antagonists of the progesterone receptor (PR) signaling pathway (AID 1346795; active = well fitted inhibition curve with a large enough effect in the signal ratio in the repeat runs, not every such curve was filed as active; the % refers to the signal ratio). The procedure, abridged: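 Antagonist mode: compounds tested against 1 nM (final) promegestone stimulation in HEK293T cells expressing PR-UAS-bla reporter, 16 hr at 37C, 5% CO2; beta-lactamase activity detected via B/G FRET substrate after 2 hr at room temperature.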

A short description of test [4]: qHTS assay to identify small molecule antagonists of the progesterone receptor (PR) signaling pathway - cell viability counter screen (AID 1346798). Note: series mostly up to about 92 µM; nearly all actives have a fitted effect of over 50% in size. The procedure, abridged: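 Counter screen for cytotoxicity: viability of PR-UAS-bla HEK293T cells was measured with CellTiter-Glo luminescence following 16 hr compound exposure in the presence of R5020.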
Test [5] is described as follows: qHTS assay to identify small molecule agonists of the progesterone receptor (PR) signaling pathway - cell viability counter screen (AID 1346799; calls by dose curve; note: nearly all actives have a fitted effect of over 45% in size). The procedure, abridged: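 Cells (PR-UAS-bla HEK293T) are plated at 3,000/well in 2% charcoal-stripped FBS medium, rested 6 hr, dosed and incubated 16 hr at 37C. CellTiter-Glo is then added and luminescence measured after 30 min at room temperature.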

Test [6] is described as follows: qHTS assay to identify small molecule antagonists of the TGF-beta/Smad signaling pathway - cell viability counter screen (AID 1346824). Note: nearly all actives have a fitted effect of over 50% in size. The procedure, abridged:
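SBE-bla HEK 293T cells, incubated overnight, then compound plus 0.25 ng/mL TGF-beta1 (stock added) for 5 hr at 37 C. Viability was read in the same wells by CellTiter-Glo luminescence after 30 min at room temperature.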

A short description of test [7]: qHTS assay to identify small molecule agonists of the TGF-beta/Smad signaling pathway - cell viability counter screen (AID 1346829). Note: top concentration of the series differs between compounds; nearly all actives have a fitted effect of over 45% in size. The procedure, abridged:
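Tox21 qHTS format: SBE-bla HEK 293T cells treated with DMSO-dissolved compounds for 5 hr; CellTiter-Glo luminescence after 30 min at room temperature.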

Test [8] in a line: qHTS assay to identify small molecule agonists of the TGF-beta/Smad signaling pathway (AID 1346859; active = well fitted activation curve with a large enough effect in the signal ratio in the repeat runs, not every such curve was filed as active; the % refers to the signal ratio; note: series mostly up to about 77 µM). The essentials: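 Reporter line: HEK 293T with stably integrated SBE-controlled beta-lactamase. Compound exposure lasts 5 hr at 37 C and 5% CO2; substrate loading follows for 2 hr at room temperature, with emission read at 460 and 530 nm.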
Test [9] addresses Thyrotropin-releasing hormone receptor (Homo sapiens) (UniProt P34981). The test can be described thus: qHTS assay to identify small molecule antagonists of the thyrotropin-releasing hormone receptor (TRHR) signaling pathway (AID 1346877; active = well fitted inhibition curve with a large enough effect in the repeat runs, not every such curve was filed as active; note: series mostly up to about 51 µM). The essentials:
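Cells (TRHR-HEK293) are plated and kept 18 h at 37 °C/5% CO2. A calcium-sensitive dye is added for 2 h, compound follows for 5 min at room temperature, and TRH is then given at 1 nM final.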

Test [10] has the same target. In words: qHTS assay to identify small molecule agonists of the thyrotropin-releasing hormone receptor (TRHR) signaling pathway (AID 1346891; calls by dose curve;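 note: HEK293 cells expressing TRHR with calcium dye readout; series mostly up to about 58 µM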). The essentials:
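Cells: TRHR-Hek293, seeded and incubated 18 h. Dye loading: 2 h at 37 °C. Compound added from DMSO stock by pin tool. Read-out: kinetic calcium fluorescence over 3 min.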

Test [11] in a line: Human pregnane X receptor (PXR) small molecule agonists, qHTS cell viability counter screen (AID 1346977). Note: nearly all actives have a fitted effect of over 50% in size. Note: potency is the fitted concentration of half-maximal effect. The procedure, abridged: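 Cytotoxicity counter screen run in the same wells as the PXR luciferase assay, using PXR-Luc HepG2 cells in charcoal-stripped serum medium. Viability: CellTiter-Fluor fluorescence after 24hr compound treatment.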
Test [12] in a line: Caspase-3/7 induction in HepG2 cells by small molecules, qHTS assay (AID 1346978). Note: nearly all actives have a fitted effect of over 15% in size. The procedure, abridged:
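Wild-type HepG2 cells, 2,000/well, settled 5 hr at 37 C and 5% CO2, then compound-treated for 17 hr; caspase-3/7 activity read by luminescent Caspase-Glo 3/7 after 30 min at room temperature.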

The nature of test [13]: Caspase-3/7 induction in CHO-K1 cells by small molecules, qHTS cell viability counter screen (AID 1346979). Note: nearly all actives have a fitted effect of over 35% in size. Note: potency is the fitted concentration of half-maximal effect. The procedure, abridged:
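Cytotoxicity counter screen run in parallel with the caspase-3/7 assay: CHO-K1 cells, 16hr compound treatment at 37C, then CellTiter-Fluor for 1hr before fluorescence reading.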

The nature of test [14]: Caspase-3/7 induction in CHO-K1 cells by small molecules, qHTS assay (AID 1346980). Note: nearly all actives have a fitted effect of over 15% in size. The essentials:
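Wild-type CHO-K1 cells exposed to compounds for 17hr at 37 C, 5% CO2. Caspase-3/7 activity then measured by Caspase-Glo 3/7 luminescence after 30min at room temperature.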

Test [15] can be described thus: Caspase-3/7 induction in HepG2 cells by small molecules, qHTS cell viability counter screen (AID 1346981). Note: nearly all actives have a fitted effect of over 30% in size. Note: potency is the fitted concentration of half-maximal effect. The essentials: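 Steps: seed 2,000 HepG2 cells per well; incubate 5 hr at 37 C; pin-add compounds in DMSO; incubate 16 hr; add CellTiter-Fluor; after 1 hr at 37 C and 5% CO2, read fluorescence.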
For test [16], the target named is Nuclear receptor subfamily 1 group I member 2 (Homo sapiens) (UniProt O75469). The test can be described thus: Human pregnane X receptor (PXR) small molecule agonists, qHTS assay (AID 1346982). Note: nearly all actives have a fitted effect of over 35% in size. Note: potency is the fitted concentration of half-maximal effect. The procedure, abridged: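 Agonist mode qHTS: PXR-Luc HepG2 cells plated 5 hr before DMSO-dissolved compounds were pinned in, cultured 24 hr at 37 C, 5% CO2; ONE-Glo luminescence readout.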

Test [17] addresses Cytochrome P450 2D6 (Homo sapiens) (UniProt P10635). In words: Cytochrome P450 Family 2 Subfamily D Member 6 (CYP2D6) small molecule antagonists: luciferase reporter qHTS assay (AID 1671196). Note: series mostly up to about 120 µM; nearly all actives have a fitted effect of over 50% in size. The essentials: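 P450-Glo format: CYP2D6 converts a proluciferin substrate to luciferin in an NADPH-driven reaction lasting 1 h at room temperature. Light output, proportional to CYP2D6 activity, reflects interference by test chemicals.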

Test [18] concerns the target Nuclear receptor subfamily 1 group I member 2 (Homo sapiens) (UniProt O75469). In words: CYP3A4 induction through human pregnane X receptor (PXR) by small molecules, qHTS assay (AID 1346984). Note: nearly all actives have a fitted effect of over 40% in size. The essentials: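 Steps: seed DPX-2 cells, 5 hr at 37C; pin-transfer compounds; 24 hr at 37C; add Luciferin-IPA (3uM final), 3 hr at 37C; add One-Glo, 30 min RT; read luminescence.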

The target is the same in test [19]. In words: Human pregnane X receptor (PXR) activation by small molecules, qHTS assay (AID 1346985). Note: nearly all actives have a fitted effect of over 40% in size. Note: potency is the fitted concentration of half-maximal effect. The essentials: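 DPX-2 cells (HepG2 co-transfected with a PXR response element and a CYP3A4-promoter luciferase construct) were seeded at 2,000 per well, rested 5 hr at 37C, then exposed to DMSO-dissolved compounds for 24 hr. Activation was read as luciferase luminescence.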

The target of test [20] is Nuclear receptor subfamily 1 group I member 2 (Rattus norvegicus) (UniProt Q9R1A7). In words: Rat pregnane X receptor (rPXR) activation by small molecules, qHTS assay (AID 1346983). Note: nearly all actives have a fitted effect of over 20% in size. The following applies: rPXR luciferase reporter cells, One-Glo luminescence, 24 h; active compounds read high. The essentials: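 Cell-based rPXR activation assay: rPXR cells, 2,000 per well, rested 5hr at 37 C, then exposed to compounds in DMSO for 24 hr at 37 C. Luciferase activity read by One-Glo luminescence after 30 min at room temperature.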
% is set by controls: 0 for no effect and ±100 for the full control effect.

Sequence of Thyrotropin-releasing hormone receptor (Homo sapiens) (P34981 whole entry, looked up): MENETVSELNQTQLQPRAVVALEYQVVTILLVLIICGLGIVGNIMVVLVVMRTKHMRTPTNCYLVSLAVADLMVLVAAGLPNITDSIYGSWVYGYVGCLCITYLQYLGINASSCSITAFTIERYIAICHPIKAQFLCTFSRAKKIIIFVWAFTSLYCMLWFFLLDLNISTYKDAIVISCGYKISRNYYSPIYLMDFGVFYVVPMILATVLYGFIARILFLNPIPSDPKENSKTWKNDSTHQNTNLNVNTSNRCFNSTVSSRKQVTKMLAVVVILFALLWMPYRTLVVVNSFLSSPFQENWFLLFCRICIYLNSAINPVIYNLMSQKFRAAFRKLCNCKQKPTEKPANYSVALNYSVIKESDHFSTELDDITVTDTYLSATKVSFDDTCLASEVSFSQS
Sequence of Cytochrome P450 2D6 (Homo sapiens) (P10635 whole entry, looked up): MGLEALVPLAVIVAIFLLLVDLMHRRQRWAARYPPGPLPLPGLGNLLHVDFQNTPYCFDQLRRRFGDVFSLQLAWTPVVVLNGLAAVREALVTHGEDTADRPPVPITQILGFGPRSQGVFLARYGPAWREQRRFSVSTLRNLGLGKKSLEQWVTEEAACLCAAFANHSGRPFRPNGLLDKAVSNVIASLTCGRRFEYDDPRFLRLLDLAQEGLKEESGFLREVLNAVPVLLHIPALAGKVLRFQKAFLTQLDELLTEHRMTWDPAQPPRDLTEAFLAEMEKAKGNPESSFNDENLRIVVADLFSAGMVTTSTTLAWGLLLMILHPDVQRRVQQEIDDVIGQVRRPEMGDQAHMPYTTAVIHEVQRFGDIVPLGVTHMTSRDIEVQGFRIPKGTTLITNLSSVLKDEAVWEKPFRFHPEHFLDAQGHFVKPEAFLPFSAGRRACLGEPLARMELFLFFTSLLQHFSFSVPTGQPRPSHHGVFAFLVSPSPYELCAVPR
Sequence of Progesterone receptor (Homo sapiens) (P06401 whole entry, looked up): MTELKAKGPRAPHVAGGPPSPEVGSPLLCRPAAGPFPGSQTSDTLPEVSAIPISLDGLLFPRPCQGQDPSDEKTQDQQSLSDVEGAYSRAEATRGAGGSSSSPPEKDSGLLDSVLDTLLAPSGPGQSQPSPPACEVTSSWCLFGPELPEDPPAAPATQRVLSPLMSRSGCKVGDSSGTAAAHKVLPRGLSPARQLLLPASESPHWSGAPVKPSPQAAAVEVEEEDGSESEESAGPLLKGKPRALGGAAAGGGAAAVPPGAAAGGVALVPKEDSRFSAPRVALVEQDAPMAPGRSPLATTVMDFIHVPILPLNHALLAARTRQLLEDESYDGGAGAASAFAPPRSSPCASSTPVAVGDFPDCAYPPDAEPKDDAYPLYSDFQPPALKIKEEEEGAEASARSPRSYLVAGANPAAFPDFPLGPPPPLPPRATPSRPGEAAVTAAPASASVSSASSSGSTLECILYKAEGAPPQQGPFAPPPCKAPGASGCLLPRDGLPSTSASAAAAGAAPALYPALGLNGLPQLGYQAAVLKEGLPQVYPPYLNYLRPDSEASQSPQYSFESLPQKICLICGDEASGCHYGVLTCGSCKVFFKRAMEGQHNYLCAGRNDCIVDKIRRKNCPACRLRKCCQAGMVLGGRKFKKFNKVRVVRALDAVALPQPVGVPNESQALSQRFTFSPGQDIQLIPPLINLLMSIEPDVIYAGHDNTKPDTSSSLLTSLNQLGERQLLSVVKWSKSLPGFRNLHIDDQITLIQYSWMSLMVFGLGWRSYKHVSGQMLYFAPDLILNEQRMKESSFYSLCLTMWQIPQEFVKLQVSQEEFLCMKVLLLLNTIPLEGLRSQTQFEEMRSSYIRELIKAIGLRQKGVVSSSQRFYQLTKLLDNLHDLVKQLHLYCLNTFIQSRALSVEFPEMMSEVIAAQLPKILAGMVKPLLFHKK
Sequence of Nuclear receptor subfamily 1 group I member 2 (Homo sapiens) (O75469 whole entry, looked up): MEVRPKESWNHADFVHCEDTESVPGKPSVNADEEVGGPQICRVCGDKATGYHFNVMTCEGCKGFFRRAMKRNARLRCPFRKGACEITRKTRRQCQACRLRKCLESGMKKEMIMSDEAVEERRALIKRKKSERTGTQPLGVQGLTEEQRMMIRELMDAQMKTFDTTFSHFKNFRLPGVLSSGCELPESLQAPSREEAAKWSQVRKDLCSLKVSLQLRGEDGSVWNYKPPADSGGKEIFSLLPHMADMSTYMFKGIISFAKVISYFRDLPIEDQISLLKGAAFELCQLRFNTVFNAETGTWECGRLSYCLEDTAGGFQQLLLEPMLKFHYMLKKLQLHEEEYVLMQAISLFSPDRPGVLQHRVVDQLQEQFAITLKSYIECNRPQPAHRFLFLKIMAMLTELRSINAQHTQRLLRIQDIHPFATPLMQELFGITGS
Sequence of Nuclear receptor subfamily 1 group I member 2 (Rattus norvegicus) (Q9R1A7 whole entry, looked up): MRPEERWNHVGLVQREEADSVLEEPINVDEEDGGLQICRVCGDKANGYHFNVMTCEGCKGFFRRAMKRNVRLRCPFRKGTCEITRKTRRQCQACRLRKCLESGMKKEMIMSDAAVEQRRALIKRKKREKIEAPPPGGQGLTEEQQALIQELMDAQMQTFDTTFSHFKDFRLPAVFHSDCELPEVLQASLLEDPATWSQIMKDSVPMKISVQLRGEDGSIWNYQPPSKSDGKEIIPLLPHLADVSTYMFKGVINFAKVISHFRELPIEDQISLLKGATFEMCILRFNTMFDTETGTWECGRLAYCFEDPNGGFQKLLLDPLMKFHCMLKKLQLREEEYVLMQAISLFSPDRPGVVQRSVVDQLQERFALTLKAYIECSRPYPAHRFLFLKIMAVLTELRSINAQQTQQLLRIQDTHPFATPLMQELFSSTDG

Turning to `CCCCOC(=O)CC`, the Potency result in [1], in test [2], in test [3], in test [4], in test [5] and in test [6] was “inactive” throughout. The Potency result in [7], in test [8], in [9], in [11], in test [12] and in test [13] was “inactive” each time. Also, the Potency entry in test [14], in test [15], in test [16] and in [17] was “inactive” each time. In addition, in test [10], the molecule was called inactive.

Turning to `CC(C)CCCCCOC(=O)CCS`, the Potency entry in test [1], in [2], in test [3], in [4], in test [5] and in [6] was “inactive” each time. Moreover, the Potency result in test [7], in [8], in test [9], in test [11], in test [12] and in [13] was “inactive” throughout. Moreover, the Potency entry in [14], in test [15], in test [16] and in test [17] was “inactive” in each case. Besides, the molecule was classed as inactive in [10].

As to `Cc1ccc(C(C)C)cc2c(C)ccc1-2`, the Potency entry in test [1], in test [2], in test [3], in test [4], in [5] and in test [6] was “inactive” in each case. Further, the Potency result in test [7], in [8], in [9], in [11], in test [12] and in test [13] was “inactive” each time. The Potency result in [14], in test [15], in test [18] and in test [17] was “inactive” in each case. For the same molecule, the call in test [10] was inactive. The Potency in test [16] was 10.6 µM (active); in [19] it was 22.4 µM (active).

As for `O=C(/C=C/c1ccccc1)OC/C=C/c1ccccc1`, the Potency result in test [1], in test [2], in test [3], in [4], in test [5] and in [6] was “inactive” each time. The Potency entry in test [7], in test [8], in test [9], in test [11], in test [12] and in test [13] was “inactive” in each case. For the same molecule, the Potency entry in test [14] and in test [17] was “inactive” in each case. Besides, the molecule was classed as inactive in [10].

Consider `CCCCOC(=O)CO`, for which the Potency result in test [1], in test [2], in test [3], in test [4], in test [5] and in [6] was “inactive” throughout. The Potency entry in test [7], in [8], in test [9], in test [11], in [12] and in test [13] was “inactive” in each case. For the same molecule, the Potency entry in [14], in test [15], in test [16] and in test [17] was “inactive” in each case. The result in [10] was inactive.

Regarding `Cc1ccc(N/N=c2\c(=O)cc/c(=N\Nc3ccc(S(=O)(=O)O)cc3)c2=O)c(C)c1`, the Potency in test [1] is 34.4 µM (active); in [11], 30.6 µM (active); in [13], 27.3 µM (active); in test [15], 54.5 µM (active). In addition, the Potency entry in [2], in [3], in test [4], in test [5], in test [6] and in [7] was “inactive” in each case. Also, the Potency entry in test [8], in [9], in test [12] and in test [14] was “inactive” throughout. Further, in test [10], the molecule was called inactive.

For the molecule `CCc1cccc(CC)c1NC(=O)CN(CC(=O)O)CC(=O)O`, the Potency entry in test [1], in [2], in [3], in [4], in [5] and in [6] was “inactive” each time. In addition, the Potency entry in test [7], in test [8], in test [9], in [11], in test [12] and in [13] was “inactive” in each case. For the same molecule, the Potency entry in [14], in test [15], in test [16], in test [18], in test [19] and in test [17] was “inactive” throughout. In addition, the molecule was called inactive in [10]. Also, the max activation in test [20] was -4.1%.

For the origin of these results see PubChem BioAssay (Tox21).
